Source: the supplement of paper PMC6555819

What was measured:
Experiment in all cases: PBM binding z-score (relative to random genomic background probes); higher = stronger binding; sequences stand for … in GC…GCGATTGACAGCGTAGAATGAAGG
[1] = tested on: PPARg:RXRa DBDmut IVT, anti-RXR (DBD mutation: RXRa K156A/R161A, NR concentration 270 nM, RXRa partner concentration 90 nM)
In short: (§1)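 Binding z-scores were set against random background probes. The data came from custom Agilent 4×180K protein-binding microarrays carrying double-stranded probes with 34-nt variable regions, incubated 1 h with ligand-free nuclear receptor dimers. Partner-specific antibodies detected binding, and scanned fluorescence was regression-normalized.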

[2] = tested on: PPARg:RXRa IVT, anti-PPARg (NR concentration 270 nM, RXRa partner concentration 90 nM)
In short: as §1

[3] = tested on: PPARg DBDmut:RXRa IVT, anti-PPARg (DBD mutation: PPARg1 K132A/R137A, NR concentration 270 nM, RXRa partner concentration 90 nM)
In short: as §1

[4] = tested on: PPARg DBDmut IVT, anti-PPARg (DBD mutation: PPARg1 K132A/R137A, NR concentration 270 nM)
In short: as §1

[5] = tested on: PPARg homodimer (NR concentration 180 nM)
In short: as §1

[6] = tested on: PXR:RXRa (NR concentration 270 nM, RXRa partner concentration 90 nM)
In short: as §1

[7] = tested on: PXR homodimer (NR concentration 270 nM)
In short: as §1

[8] = tested on: RARa:RXR (NR concentration 270 nM, RXRa partner concentration 90 nM)
In short: as §1

[9] = tested on: RARa homodimer (NR concentration 270 nM)
In short: as §1

[10] = tested on: RARb:RXRa (NR concentration 270 nM, RXRa partner concentration 90 nM)
In short: as §1

[11] = tested on: RARb homodimer (NR concentration 270 nM)
In short: as §1

[12] = tested on: RARg:RXRa (NR concentration 270 nM, RXRa partner concentration 90 nM)
In short: as §1

[13] = tested on: RARg homodimer (NR concentration 270 nM)
In short: as §1

[14] = tested on: RXRa DBDmut IVT, anti-RXR (DBD mutation: RXRa K156A/R161A, NR concentration 90 nM)
In short: as §1

[15] = tested on: RXRa homodimer (NR concentration 180 nM)
In short: as §1

[16] = tested on: THRa:RXRa (NR concentration 90 nM, RXRa partner concentration 90 nM)
In short: as §1

[17] = tested on: THRa homodimer (NR concentration 90 nM)
In short: as §1

[18] = tested on: VDR homodimer (NR concentration 270 nM)
In short: as §1

Row | Sequence | PBM binding z-score [1] | PBM binding z-score [2] | PBM binding z-score [3] | PBM binding z-score [4] | PBM binding z-score [5] | PBM binding z-score [6] | PBM binding z-score [7] | PBM binding z-score [8] | PBM binding z-score [9] | PBM binding z-score [10] | PBM binding z-score [11] | PBM binding z-score [12] | PBM binding z-score [13] | PBM binding z-score [14] | PBM binding z-score [15] | PBM binding z-score [16] | PBM binding z-score [17] | PBM binding z-score [18]
1 | ATTCAAAGTTCAGGACGAGGTAACGTAAAGCACG | -0.268 | 1.33 | 1.03 | 0.76 | 1.93 | 2.95 | 1.44 | 3.01 | 0.385 | 4.19 | 3.31 | 4.56 | 4.73 | 2.99 | 3.08 | 3.82 | 2.01 | 2.3
2 | CCTACTGGGCCAAGGACATTGATCAGTCAAAGCA | 3.42 | 3.05 | -0.364 | -0.839 | -0.294 | -0.555 | -0.0775 | -0.237 | -0.533 | 0.145 | 0.324 | 0.0324 | 0.267 | -0.538 | -0.348 | 1.29 | 0.695 | 0.333
3 | TCATATAGGTAAATGCTAGGTGAAAGGCCGATCT | 3.92 | 2.61 | 1.09 | 0.912 | 1.13 | 0.776 | 0.428 | 1.1 | 1.3 | 0.655 | 0.766 | 0.683 | 0.329 | 1.57 | 0.896 | 1.53 | 0.386 | 0.46
4 | ATATGTAGGTTAAGGGTCATTAAGGTTGGTTCGC | 7.35 | 7.81 | 2.09 | 1.17 | 3.24 | 4.92 | 3.59 | 5.16 | 2.38 | 3.74 | 4.07 | 4.66 | 3.54 | 1.78 | 5.92 | 3.48 | 1.58 | 3.96
5 | TCTTGTAGATCAAAGGTTAAGTAAGCCGAAGCCT | 2.31 | 3.98 | 0.677 | 0.732 | 0.931 | 2.16 | 0.0156 | 3.2 | 0.12 | 2.23 | 1.76 | 2.18 | 1.14 | 0.911 | 3.27 | 1.92 | -0.293 | -0.446
6 | TTACCAAGGTGAAAGGCCGTTGATGCACGCCTTG | 1.83 | 3.1 | 1.11 | -0.0172 | 1.5 | 0.172 | -0.516 | 1.1 | -0.123 | 1.66 | 1.1 | 0.963 | 0.384 | -0.3 | 1.3 | 1.45 | 0.31 | -0.0991
7 | GCGACTGTGGCAAAGCAGGTTACCATAAGGTTGG | 0.686 | 0.528 | -0.512 | -1.16 | -0.377 | -0.184 | -0.793 | -0.0448 | -0.9 | -0.0264 | 0.168 | -0.101 | -0.193 | -0.432 | 0.102 | 1.22 | -0.306 | -1.03
8 | CCGACTGGGGCGGAAAGGTTACCATACCATCCGG | -0.0321 | 0.59 | -0.91 | -0.926 | 0.423 | 1.17 | -0.39 | 1.96 | -0.133 | 1.43 | 2.17 | 1.49 | 0.882 | -1.21 | 1.76 | 1 | -0.282 | -0.201
